Measurements taken from the supplement of paper PMC7411054.

Tests used:
Settings in all cases: treatment time: 24 h
A549-ACTB-RAB5A [1] = assay: phenotypically active (imaging signature differs from DMSO and reproducible) at any of 0.3-9 uM (binary (1 = active, 0 = inactive)); higher = active
Method in brief: (§1)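 Live-cell features were measured per well and normalised to solvent control wells after fifteen gene-edited A549, HepG2 and WPMY1 reporter lines had been treated for 24 h at 0.3, 1, 3 or 9 µM in four wells each. A condition was deviating when ≥3 of 4 wells sat beyond the 95th percentile of control Euclidean distances. It was reproducible when the median replicate Pearson correlation exceeded the 95th percentile of non-replicates. Phenotypic activity demanded both.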

A549-CANX-COX4 = assay: as above
Method in brief: as §1

A549-GM130-SQSTM1 = assay: as above
Method in brief: as §1

A549-TP53BP1-CLTA [2] = assay: as above
Method in brief: as §1

A549-TUBA1B-RELA = assay: as above
Method in brief: as §1

HepG2-ACTB-RAB5A = assay: as above
Method in brief: as §1

HepG2-CANX-COX4 = assay: as above
Method in brief: as §1

HepG2-GM130-SQSTM1 = assay: as above
Method in brief: as §1

HepG2-TP53BP1-CLTA [3] = assay: as above
Method in brief: as §1

HepG2-TUBA1B-RELA = assay: as above
Method in brief: as §1

WPMY1-ACTB-RAB5A = assay: as above
Method in brief: as §1

WPMY1-CANX-COX4 = assay: as above
Method in brief: as §1

WPMY1-GM130-SQSTM1 [4] = assay: as above
Method in brief: as §1

WPMY1-TP53BP1-CLTA [5] = assay: as above
Method in brief: as §1

WPMY1-TUBA1B-RELA = assay: as above
Method in brief: as §1

A549-ACTB-RAB5A [6] = assay: lowest phenotypically active concentration; higher = less potent
Method in brief: as §1

A549-TP53BP1-CLTA [7] = assay: as above
Method in brief: as §1

HepG2-TP53BP1-CLTA [8] = assay: as above
Method in brief: as §1

WPMY1-GM130-SQSTM1 [9] = assay: as above
Method in brief: as §1

WPMY1-TP53BP1-CLTA [10] = assay: as above
Method in brief: as §1

Compound	phenotypically active (A549-ACTB-RAB5A [1])	phenotypically active (A549-CANX-COX4)	phenotypically active (A549-GM130-SQSTM1)	phenotypically active (A549-TP53BP1-CLTA [2])	phenotypically active (A549-TUBA1B-RELA)	phenotypically active (HepG2-ACTB-RAB5A)	phenotypically active (HepG2-CANX-COX4)	phenotypically active (HepG2-GM130-SQSTM1)	phenotypically active (HepG2-TP53BP1-CLTA [3])	phenotypically active (HepG2-TUBA1B-RELA)	phenotypically active (WPMY1-ACTB-RAB5A)	phenotypically active (WPMY1-CANX-COX4)	phenotypically active (WPMY1-GM130-SQSTM1 [4])	phenotypically active (WPMY1-TP53BP1-CLTA [5])	phenotypically active (WPMY1-TUBA1B-RELA)	lowest phenotypically active concentration (A549-ACTB-RAB5A [6])	lowest phenotypically active concentration (A549-TP53BP1-CLTA [7])	lowest phenotypically active concentration (HepG2-TP53BP1-CLTA [8])	lowest phenotypically active concentration (WPMY1-GM130-SQSTM1 [9])	lowest phenotypically active concentration (WPMY1-TP53BP1-CLTA [10])
CC[C@H]1C2C[C@H]3[C@@H]4N(C)c5ccccc5[C@]45C[C@H](C2[C@H]5O)N3[C@@H]1O (some centres undefined) [Ajmaline]	0 (inactive)	0 (inactive)	0 (inactive)	0 (inactive)	0 (inactive)	0 (inactive)	0 (inactive)	0 (inactive)	0 (inactive)	0 (inactive)	0 (inactive)	0 (inactive)	0 (inactive)	0 (inactive)	0 (inactive)	–	–	–	–	–
CN1C[C@H](C(=O)N[C@]2(C)O[C@@]3(O)[C@@H]4CCCN4C(=O)[C@H](Cc4ccccc4)N3C2=O)C=C2c3cccc4[nH]cc(c34)C[C@H]21 [ergotamine]	1 (active)	1 (active)	1 (active)	1 (active)	1 (active)	1 (active)	1 (active)	1 (active)	1 (active)	1 (active)	1 (active)	1 (active)	1 (active)	1 (active)	1 (active)	9 µM	3 µM	3 µM	3 µM	3 µM
CC(C)(N)Cc1ccccc1 [phentermine]	0 (inactive)	1 (active)	0 (inactive)	1 (active)	0 (inactive)	1 (active)	0 (inactive)	0 (inactive)	0 (inactive)	0 (inactive)	0 (inactive)	0 (inactive)	1 (active)	0 (inactive)	0 (inactive)	–	3 µM	–	9 µM	–
O=C(Nc1ccncc1)C(=O)c1cn(Cc2ccc(Cl)cc2)c2ccccc12 [Indibulin]	1 (active)	0 (inactive)	1 (active)	1 (active)	1 (active)	1 (active)	1 (active)	1 (active)	1 (active)	1 (active)	1 (active)	1 (active)	1 (active)	1 (active)	1 (active)	≤ 0.3 µM	3 µM	1 µM	≤ 0.3 µM	≤ 0.3 µM
Cc1sc2c(c1C)C(c1ccc(Cl)cc1)=N[C@@H](CC(=O)OC(C)(C)C)c1nnc(C)n1-2	1 (active)	1 (active)	1 (active)	1 (active)	1 (active)	1 (active)	1 (active)	1 (active)	1 (active)	1 (active)	1 (active)	1 (active)	1 (active)	1 (active)	1 (active)	≤ 0.3 µM	≤ 0.3 µM	≤ 0.3 µM	≤ 0.3 µM	≤ 0.3 µM
O=C1NC(=O)c2c1c1c3ccccc3n3c1c1c2c2ccccc2n1C1CCC3O1	1 (active)	0 (inactive)	1 (active)	0 (inactive)	1 (active)	0 (inactive)	0 (inactive)	0 (inactive)	1 (active)	0 (inactive)	1 (active)	1 (active)	1 (active)	1 (active)	0 (inactive)	≤ 0.3 µM	–	9 µM	≤ 0.3 µM	9 µM
CC(C)(O)[C@H]1O[C@H]2CC[C@@]3(C)[C@@](O)(CC[C@H]4Cc5c([nH]c6ccccc56)[C@@]43C)C2=CC1=O [paxilline]	1 (active)	0 (inactive)	0 (inactive)	0 (inactive)	0 (inactive)	1 (active)	0 (inactive)	0 (inactive)	1 (active)	0 (inactive)	0 (inactive)	0 (inactive)	1 (active)	1 (active)	0 (inactive)	9 µM	–	9 µM	9 µM	9 µM
C[C@H]1O[C@@H](O[C@H]2[C@@H](O)C[C@H](O[C@H]3[C@@H](O)C[C@H](O[C@H]4CC[C@@]5(C)[C@H](CC[C@@H]6[C@@H]5CC[C@]5(C)[C@@H](C7=CC(=O)OC7)[C@@H](O)C[C@]65O)C4)O[C@@H]3C)O[C@@H]2C)C[C@H](O)[C@@H]1O [Gitoxin]	1 (active)	1 (active)	1 (active)	1 (active)	1 (active)	1 (active)	1 (active)	1 (active)	1 (active)	1 (active)	1 (active)	1 (active)	1 (active)	1 (active)	1 (active)	≤ 0.3 µM	≤ 0.3 µM	≤ 0.3 µM	1 µM	≤ 0.3 µM
C[C@@H]1CC[C@H]2[C@@H](C)C(=O)O[C@@H]3O[C@@]4(C)CC[C@@H]1[C@]32OO4 [Artemisinin]	1 (active)	0 (inactive)	1 (active)	1 (active)	1 (active)	1 (active)	0 (inactive)	1 (active)	1 (active)	1 (active)	1 (active)	1 (active)	1 (active)	1 (active)	1 (active)	3 µM	3 µM	1 µM	≤ 0.3 µM	1 µM
COc1cc2c(c(OC)c1OC)-c1ccc(OC)c(=O)cc1[C@@H](NC(C)=O)CC2 [colchicine]	1 (active)	1 (active)	1 (active)	1 (active)	1 (active)	1 (active)	1 (active)	1 (active)	1 (active)	1 (active)	1 (active)	1 (active)	1 (active)	1 (active)	1 (active)	≤ 0.3 µM	≤ 0.3 µM	≤ 0.3 µM	≤ 0.3 µM	≤ 0.3 µM
COc1ccc2c(c[n+](C)c3c4cc5c(cc4ccc23)OCO5)c1OC [Chelerythrine chloride]	1 (active)	0 (inactive)	0 (inactive)	1 (active)	0 (inactive)	0 (inactive)	0 (inactive)	0 (inactive)	1 (active)	0 (inactive)	0 (inactive)	0 (inactive)	0 (inactive)	1 (active)	0 (inactive)	3 µM	9 µM	9 µM	–	9 µM
C[C@]12CC[C@H](O)C[C@H]1CC[C@@H]1[C@@H]2C[C@@H](O)[C@]2(C)[C@@H](C3=CC(=O)OC3)CC[C@]12O [Digoxigenin]	1 (active)	1 (active)	1 (active)	1 (active)	1 (active)	1 (active)	1 (active)	1 (active)	1 (active)	1 (active)	1 (active)	1 (active)	1 (active)	1 (active)	1 (active)	≤ 0.3 µM	≤ 0.3 µM	1 µM	3 µM	1 µM
